This is a sample that favours compounds with a hit; in the whole collection about 19% have one here.
DT40 TDP1 no CPT – qHTS for Inhibitors of human tyrosyl-DNA phosphodiesterase 1 (TDP1): qHTS in cells in absence of CPT; DT40 Tdp1-/- hTDP1 cells, no CPT, ATP luminescence, 48 h; Potency, µM (titrated, usually from 46.2 µM), for inactives: at the highest dose activity change, negative = growth inhibition, hits mostly inhibitors; hit rate 15% among 420,000; note: potency is the fitted concentration of half-maximal effect; % is set by controls: 0 for no effect and ±100 for the full control effect; nearly all actives have a fitted effect of over 55% in size
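Cells were dispensed at 400 per well, compounds added by pin tool, plates incubated ≥48 hr at 37 °C, then CellTiter-Glo added for 30 min at room temperature before luminescence reading. Line: DT40 Tdp1-/- complemented with hTDP1; camptothecin omitted.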
IL-1B inflam inh – qHTS for Inhibitors of Inflammasome Signaling: IL-1-beta AlphaLISA Primary Screen. THP-1 LPS/ATP IL-1B secretion, AlphaLISA, 16 h; hits give low values. activity change, % at 57.5 µM. hit rate 4.7% among 360,000; in the data active = activity change below about -50%; inconclusive = mostly about -30% to -49%; note: % is set by controls: 0 for no effect and ±100 for the full control effect
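THP-1 cells pretreated 1 hr with compounds (up to 57.5 uM final), then stimulated with LPS (250 ng/mL final) plus ATP (1.25 mM final); secreted IL-1B measured by AlphaLISA after 16 hr, decreased signal indicating inhibition.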
TGFb inhibitor – qHTS for Inhibitors of TGF-b; Potency, µM (series often up to 46.1 µM), for inactives: at the top dose activity, negative = inhibition, most hits filed as inhibitors; hit rate 1.2% among 410,000; AID 588855, 2011; HepG2 CAGA-GFP TGF-b/SMAD3 reporter, GFP fluorescence, 18 h; TGF-beta stimulated, 500 pg/mL final; note: potency is the fitted concentration of half-maximal effect; % is set by controls: 0 for no effect and ±100 for the full control effect; nearly all actives have a fitted effect of over 65% in size
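GFP signal (ex488/em500-530) from TGF-beta-stimulated HEPG2 CAGA-GFP cells, 500 pg/mL final, 18 h at 37 degrees C in DMEM plus 1% FBS, normalized to unstimulated and DMSO-stimulated controls.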
S-ASM inh – Inhibitors of Secretory Acid Sphingomyelinase (S-ASM): qHTS; placental ASM, HMU-PC fluorogenic substrate, 60 min; hit rate 0.006% among 340,000; Potency, µM (titrated, usually from 57.5 µM), without a hit: top-dose activity change, negative = inhibition, hits mostly inhibitors; note: potency is the fitted concentration of half-maximal effect
Target sequence (P17405 47-631 limits assumed): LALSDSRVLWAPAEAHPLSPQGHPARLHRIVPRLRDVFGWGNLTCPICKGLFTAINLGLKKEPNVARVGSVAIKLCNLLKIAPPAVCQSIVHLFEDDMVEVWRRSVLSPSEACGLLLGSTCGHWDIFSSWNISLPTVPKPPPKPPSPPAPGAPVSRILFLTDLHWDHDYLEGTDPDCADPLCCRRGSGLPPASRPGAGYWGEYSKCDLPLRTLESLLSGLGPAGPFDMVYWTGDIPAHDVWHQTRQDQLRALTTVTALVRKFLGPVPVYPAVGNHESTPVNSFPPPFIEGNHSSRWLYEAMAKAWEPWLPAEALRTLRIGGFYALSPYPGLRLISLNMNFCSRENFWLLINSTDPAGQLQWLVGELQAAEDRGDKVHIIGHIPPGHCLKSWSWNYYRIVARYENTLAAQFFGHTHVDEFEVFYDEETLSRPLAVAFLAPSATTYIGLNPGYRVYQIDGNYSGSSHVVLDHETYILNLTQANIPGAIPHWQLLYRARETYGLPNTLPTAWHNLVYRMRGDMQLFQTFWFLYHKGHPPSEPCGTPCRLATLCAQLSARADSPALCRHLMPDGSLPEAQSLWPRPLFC
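Fluorogenic HMU-PC substrate (9 uM final) is turned over by placental ASM in 60 min at 37 C after a 10 min compound preincubation. Reaction ended by alkaline stop (pH 10), with fluorescence read at 386/447 nm.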
HepG2 viability – qHTS for Inhibitors of TGF-b: Cytotox Counterscreen; Potency, µM (doses to about 46.1 µM), inactives show at the top dose activity change, negative = cytotoxicity, most hits filed as cytotoxic; hit rate 0.76% among 410,000; HepG2 CAGA-GFP viability, ATP luminescence, 18 h; AID 588856, 2011; note: potency is the fitted concentration of half-maximal effect
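HepG2 CAGA-GFP cells (1000/well, DMEM with 1% FBS) received compound, then TGF-beta at 500 pg/mL final, and were incubated 18 hours at 37 degrees C. Viability was read by CellTiter-Glo luminescence. Media-only wells were set as complete cell-killing and DMSO as no toxicity.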
TDP1 cell CPT – qHTS for Inhibitors of human tyrosyl-DNA phosphodiesterase 1 (TDP1): qHTS in cells in presence of CPT; Potency, µM (titrated, usually from 46.2 µM), for the others: at the highest dose activity change, negative = growth inhibition, hits mostly inhibitors; hit rate 12% among 420,000; chicken DT40 Tdp1-/-;hTDP1 cells + 20 nM CPT, ATP luminescence, 48 h; note: potency is the fitted concentration of half-maximal effect; % is set by controls: 0 for no effect and ±100 for the full control effect; nearly all actives have a fitted effect of over 55% in size
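Chicken DT40 Tdp1-/- cells complemented with human TDP1, 400 cells/well, exposed to compounds plus 20 nM camptothecin for at least 48 h at 37 C; viability read as ATP content by CellTiter-Glo luminescence.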
Starred values were filed as active, the others as inactive; [ ] = dose if it differs, or a comment. Unless noted, calls come from the whole dose curve; as a rule, active = well fitted curve in the direction sought with a large enough effect; inconclusive = small, poorly fitted or top-dose-only effect, or another doubt; inactive = no such curve, though single readings can be large; an effect the other way counts as inactive or inconclusive.

O=C(CCCN1C(=O)/C(=C/c2ccccc2)SC1=S)N1CCOCC1 was read as DT40 TDP1 no CPT inconclusive, IL-1B inflam inh -96*, TGFb inhibitor -10%, S-ASM inh -13%, HepG2 viability -22% and TDP1 cell CPT inconclusive.
Screening CCN(CC)C(=O)c1[nH]cnc1C(=O)Nc1ccon1 returned DT40 TDP1 no CPT -5%, IL-1B inflam inh 14, TGFb inhibitor 17%, S-ASM inh 1%, HepG2 viability -24% and TDP1 cell CPT 4%.
Screening CCCCn1c(=N)c(C(=O)NC2CCCCC2)cc2c(=O)n3cccc(C)c3nc21 returned DT40 TDP1 no CPT 0%, TGFb inhibitor -1%, HepG2 viability -4% and TDP1 cell CPT 6%.
Screening Nc1c(C(=O)Nc2ccc(C(=O)O)cc2)sc2nc3c(cc12)CCCC3 returned DT40 TDP1 no CPT inconclusive, TGFb inhibitor -8%, HepG2 viability 14% and TDP1 cell CPT -4%.
Screening Cc1ccccc1NC(=O)CSc1nc2ccc(NC(=O)CCc3ccccc3)cc2s1 returned DT40 TDP1 no CPT 9.2µM*, TGFb inhibitor -8%, HepG2 viability -19% and TDP1 cell CPT inconclusive.
Screening CCOc1ccc(-c2ccc(SC)nn2)cc1 returned DT40 TDP1 no CPT 8.2µM*, IL-1B inflam inh inconclusive, TGFb inhibitor 17%, S-ASM inh 1%, HepG2 viability 13µM* and TDP1 cell CPT -30%.
Screening COc1cc(OC)c(OC)cc1CNCCCSc1nnnn1C returned DT40 TDP1 no CPT -9%, TGFb inhibitor -4%, HepG2 viability 4% and TDP1 cell CPT -2%.
`O=C1/C(=C/c2ccccc2)SC(=S)N1CC(=O)N1CCCCC1c1cccnc1` (configuration not stated) gave DT40 TDP1 no CPT 16µM*, IL-1B inflam inh -24, TGFb inhibitor inconclusive, S-ASM inh -15%, HepG2 viability -103% and TDP1 cell CPT 15µM*.
For COCCn1c(=O)[nH]c2cc(C(=O)N3CCN(c4ccc(F)cc4)CC3)ccc2c1=O the results were DT40 TDP1 no CPT inconclusive, TGFb inhibitor inconclusive, HepG2 viability -29% and TDP1 cell CPT inconclusive.
Screening COc1ccc(CCN2CC(C(=O)OCC(=O)Nc3c(C)nn(-c4ccccc4)c3C)CC2=O)cc1OC (configuration not stated) returned DT40 TDP1 no CPT -8%, IL-1B inflam inh 12, TGFb inhibitor -11%, S-ASM inh 4%, HepG2 viability 0% and TDP1 cell CPT -28%.
CCOC(=O)CCS(=O)(=O)c1nc(-c2ccccc2)cc(C(F)(F)F)n1 was read as DT40 TDP1 no CPT 0.65µM*, IL-1B inflam inh -99*, TGFb inhibitor inconclusive, S-ASM inh 0%, HepG2 viability -119% and TDP1 cell CPT 0.41µM*.
`COc1ccc(OCC(=O)OCc2cc(=O)n3cc(C)sc3n2)cc1` gave DT40 TDP1 no CPT -12%, TGFb inhibitor 0%, HepG2 viability -13% and TDP1 cell CPT -15%.
For NC1=NC(=O)C(c2ccccc2)C(=O)N1 (configuration not stated) the results were DT40 TDP1 no CPT 5%, IL-1B inflam inh -2, TGFb inhibitor -3%, S-ASM inh 3%, HepG2 viability -2% and TDP1 cell CPT 16%.
`COc1ccccc1C(=O)Nc1ccc(S(=O)(=O)N2CCc3ccccc32)cc1` gave DT40 TDP1 no CPT 21µM*, IL-1B inflam inh -9, TGFb inhibitor -9%, S-ASM inh -4%, HepG2 viability -5% and TDP1 cell CPT inconclusive.
`Cc1cccc(N/C=C(\[N+](=O)[O-])S(=O)(=O)c2ccccc2)c1C` gave DT40 TDP1 no CPT -6%, IL-1B inflam inh 19, TGFb inhibitor 6%, S-ASM inh -2%, HepG2 viability 4% and TDP1 cell CPT 5%.
Screening O=C(NCCc1ccco1)C(=O)NCC1CCCN1S(=O)(=O)c1ccccc1 (configuration not stated) returned DT40 TDP1 no CPT 4.1µM*, IL-1B inflam inh -5, TGFb inhibitor -5%, S-ASM inh 15%, HepG2 viability -4% and TDP1 cell CPT 12µM*.
For CCn1cc([N+](=O)[O-])c(C(=O)N2N=C(c3ccc(OC)cc3OC)CC2c2ccccc2O)n1 (configuration not stated) the results were DT40 TDP1 no CPT 15µM*, IL-1B inflam inh -2, TGFb inhibitor inconclusive, S-ASM inh -2%, HepG2 viability -25% and TDP1 cell CPT inconclusive.
For CCOCCCNC(=O)Cn1nc(Cc2ccncc2)c2ccccc2c1=O the results were DT40 TDP1 no CPT -22%, IL-1B inflam inh 6, TGFb inhibitor 3%, S-ASM inh 7%, HepG2 viability 8% and TDP1 cell CPT 14%.
Screening CCOc1ccc(-n2c(-c3ccccc3)c[n+]3c2CCC3)cc1 returned DT40 TDP1 no CPT 1µM*, IL-1B inflam inh -68*, TGFb inhibitor inconclusive, S-ASM inh -1%, HepG2 viability -21% and TDP1 cell CPT 1µM*.
Cc1cc(NC(=O)c2oc3ccccc3c2C)ccc1-n1cnnn1 was read as DT40 TDP1 no CPT 23µM*, TGFb inhibitor -9%, S-ASM inh -16%, HepG2 viability -45% and TDP1 cell CPT 18µM*.
`COc1cccc(-c2cc3c(c(OC)c2)OCCN(Cc2cccn2-c2ccccn2)C3)c1` gave DT40 TDP1 no CPT -7% and TDP1 cell CPT 18%[9.04 µM].
O=C(NC1CCCN(C2Cc3ccccc3C2)C1)c1ccc(F)cc1Cl (configuration not stated) was read as DT40 TDP1 no CPT 2%, IL-1B inflam inh 0, TGFb inhibitor 6%, S-ASM inh 2%, HepG2 viability 2% and TDP1 cell CPT -27%.
